Screens (PubChem)
NPC1 prom act: qHTS Assay for NPC1 Promoter Activators. Huh7 NPC1 promoter luciferase reporter, 24 h. Potency, µM (titrated, usually from 9.22 µM), actives largely listed as activators. 320,000 tested, 2.4% active. AID 485313, 2010; further: nearly all actives have a fitted effect of over 60% in size
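Luminescence read-out of NPC1 promoter-driven luciferase in stably transfected Huh7 cells; compounds delivered in DMSO and left 24 h at 37C, 5% CO2, qHTS titration format.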
Rab9 prom act: qHTS Assay for Rab9 Promoter Activators | Huh7 Rab9 promoter-luciferase reporter, luminescence, 24 h | Potency, µM (highest dose often 9.22 µM), usual class: activators | 320,000 tested, 2.8% active | AID 485297, 2010; further: nearly all actives have a fitted effect of over 60% in size
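Huh7 cells stably carrying a Rab9 promoter-luciferase reporter, 1500 cells per well in OP-MEM I with 10% FBS, treated with compound 24 hours at 37C. Luciferase activity read by luminescence after 10 minutes with Amplite reagent.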
Luc counter: Counterscreen for Luciferase (Kinase-Glo TM) Inhibition; Luciferin 4-monooxygenase (Photuris pensylvanica), Q27757; Kinase-Glo luciferase, ATP luminescence, 8 min; Potency, µM (doses to about 38.3 µM), actives largely listed as inhibitors; 200,000 tested, 0.28% active; AID 1379, 2008; further: nearly all actives have a fitted effect of over 60% in size
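Substrate mix (final 50 mM imidazole pH 7.2, 50 mM KCl, 7 mM MgCl2, 10 uM ATP, 0.01% Tween 20, 0.05% BSA) plus pin-tool compound, then Kinase-Glo detection mix; 8 min ambient, luminescence read.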
SMN2 splice enh: qHTS Assay for Enhancers of SMN2 Splice Variant Expression; HEK293 SMN2-luciferase splicing reporter, luminescence, 30-36 h; Potency, µM (series often up to 46.1 µM), hits mostly activators; 210,000 tested, 2.8% active; further: nearly all actives have a fitted effect of over 55% in size
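HEK293 cells carry an SMN2 […]–luciferase reporter in which exon 7 inclusion puts luciferase in frame. Cells were plated 10-12 h before compound addition, then incubated 30-36 h at 37C. ONE-Glo luminescence was read; sodium butyrate at 4.5 mM final served as control.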
ELG1 genotox: qHTS screen for small molecules that induce genotoxicity in human embryonic kidney (HEK293T) cells expressing luciferase-tagged ELG1. HEK293T ELG1-luciferase reporter, luminescence, 16 h. Potency, µM (titrated, usually from 46 µM), most hits filed as activators. 330,000 tested, 1.3% active; further: nearly all actives have a fitted effect of over 60% in size
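After overnight (16 hr) compound treatment at 37 °C, ELG1-luciferase HEK293T cells were lysed with ONE-Glo; luminescence quantified 30 min later at room temperature.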
FLuc modulator: qHTS profiling assay for firefly luciferase inhibitor/activator using purifed enzyme and Km concentrations of substrates (counterscreen for miR-21 project); Potency, µM (doses to about 57.5 µM), hits mostly inhibitors; purified FLuc, Km substrates, luminescence inhibition; Luciferin 4-monooxygenase (Photinus pyralis), P08659; 360,000 tested, 6.9% active; further: nearly all actives have a fitted effect of over 55% in size
Target sequence (P08659 whole entry, looked up): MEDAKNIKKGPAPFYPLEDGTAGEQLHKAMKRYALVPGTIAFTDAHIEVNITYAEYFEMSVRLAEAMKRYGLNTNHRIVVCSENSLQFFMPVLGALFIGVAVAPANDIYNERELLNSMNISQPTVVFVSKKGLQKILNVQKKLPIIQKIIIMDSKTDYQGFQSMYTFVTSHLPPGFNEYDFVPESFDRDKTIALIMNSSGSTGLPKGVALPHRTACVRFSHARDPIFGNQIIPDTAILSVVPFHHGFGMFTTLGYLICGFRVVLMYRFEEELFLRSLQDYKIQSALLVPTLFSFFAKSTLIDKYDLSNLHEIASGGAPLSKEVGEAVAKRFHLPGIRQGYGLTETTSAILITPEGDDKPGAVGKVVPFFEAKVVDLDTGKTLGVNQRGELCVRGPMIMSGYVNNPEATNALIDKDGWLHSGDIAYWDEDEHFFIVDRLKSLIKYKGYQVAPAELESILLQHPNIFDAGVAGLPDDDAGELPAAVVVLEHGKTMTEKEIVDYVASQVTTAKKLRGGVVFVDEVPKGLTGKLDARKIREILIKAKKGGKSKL
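Biochemical qHTS of compounds, final roughly 60 µM downward over six points, against 10 nM purified firefly luciferase using Km concentrations of substrates (10 uM D-luciferin, 10 uM ATP) in Tris acetate pH 7.5 buffer; luminescence output.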
Of the large screens only hits and unclear results are named; the others gave an inactive call. This is a sample that favours compounds with a hit; in the whole collection about 7.4% have one here. The call rests on the fitted dose curve; in most records, active means well fitted curve in the direction sought with a large enough effect; inconclusive means small, poorly fitted or top-dose-only effect, or another doubt; inactive means no such curve, though single readings can be large; an effect the other way counts as inactive or inconclusive.

COCc1c(C(=O)OCC(=O)N2c3ccccc3CC2C)oc2ccccc12 (centres undefined)	none
CCOC(=O)c1c(NC(=O)COc2ccc(Cl)cc2C)sc(C(C)=O)c1C	none (no result: NPC1 prom act, Rab9 prom act, Luc counter, ELG1 genotox)
CCOc1ccccc1NC(=O)c1cc(=O)[nH]c2ccc(S(=O)(=O)N3CCOCC3)cc12	none (no result: NPC1 prom act, Rab9 prom act, Luc counter, SMN2 splice enh, FLuc modulator)
CN(C)/C=N/C(=S)Nc1ccc(Cl)c(Cl)c1	ELG1 genotox inconclusive, FLuc modulator 16.9µM
CCN1CCN(Cc2ccc(NC(=O)Nc3ccccc3)cc2)CC1	NPC1 prom act 2.82µM, Rab9 prom act 1.41µM, ELG1 genotox 6.51µM, FLuc modulator 6.01µM
Cc1nn(CCC(=O)N2CCN(c3ccccc3F)CC2)c(C)c1S(=O)(=O)N1CCCC1	none (no result: NPC1 prom act, Rab9 prom act, Luc counter, SMN2 splice enh, ELG1 genotox)
CCN=c1scc(C)n1/N=C/c1cc(Br)c(O)c(OC)c1	SMN2 splice enh inconclusive, FLuc modulator inconclusive
Cc1cc(C)nc(Nc2n[nH]c(-c3ccc(N)cc3)n2)n1	NPC1 prom act 1.58µM, Rab9 prom act 3.55µM, SMN2 splice enh inconclusive, ELG1 genotox 7.31µM, FLuc modulator 9.53µM
CN1CCc2c(sc(/N=C/c3c[nH]c4ccccc34)c2C(N)=O)C1	FLuc modulator inconclusive (no result: Luc counter, SMN2 splice enh)
COc1ccc(/C=C2\SC(=O)N(CC(=O)Nc3ccc(F)cc3)C2=O)cc1O	none (no result: Luc counter, SMN2 splice enh)
O=C(Nc1ccc(Br)cc1)c1ccco1	NPC1 prom act inconclusive, Rab9 prom act 3.2µM, SMN2 splice enh 11µM, ELG1 genotox 7.1µM, FLuc modulator 13µM
CCOC(=O)c1cnc(SCC(=O)c2ccc(C)cc2)nc1N	none
O=C1/C(=C/c2cccs2)COc2ccccc21	Luc counter inconclusive, ELG1 genotox inconclusive, FLuc modulator 1.3µM
Cc1ccc(OCC(=O)Nc2ccc(O)c(C(=O)O)c2)cc1C	FLuc modulator 17µM
COCCn1c(C)cc(C(=O)COC(=O)Cc2n[nH]c(=O)c3ccccc23)c1C	Rab9 prom act inconclusive, FLuc modulator 24µM (no result: Luc counter, SMN2 splice enh)
CC(=O)c1cccc(OCCCOc2cccc3cccnc23)c1	FLuc modulator inconclusive (no result: Luc counter, SMN2 splice enh)
c1csc(-c2nc(-c3ccc(-c4ccon4)s3)no2)c1	NPC1 prom act 0.56µM, Rab9 prom act 0.35µM, ELG1 genotox 2.3µM, FLuc modulator 0.6µM (no result: Luc counter, SMN2 splice enh)
COc1ccccc1NC(=O)c1cc2ccccc2o/c1=N\O	Rab9 prom act 4µM, FLuc modulator inconclusive
CC1CN(S(=O)(=O)c2cccc(C(=O)Nc3ccccc3N3CCCC3)c2)CC(C)O1 (centres undefined)	none (no result: Luc counter, SMN2 splice enh)
O=C(COC(=O)Cc1ccccc1F)Nc1ccc2c(c1)OCCO2	FLuc modulator 16.9µM
COc1cc2ccccc2cc1C(=O)Nc1cc(C)ccn1	NPC1 prom act inconclusive, Rab9 prom act 3.2µM, ELG1 genotox inconclusive, FLuc modulator 12µM (no result: Luc counter, SMN2 splice enh)
CCOc1ccc(/C=N/NC(=O)c2ccc(CSc3nc4ccccc4[nH]3)cc2)cc1	FLuc modulator 6.7µM
COc1ncnc2c1oc1ccccc12	ELG1 genotox inconclusive, FLuc modulator 12µM (no result: SMN2 splice enh)
O=C(Cc1ccc(Cl)cc1)Nc1ccc(-c2cc3ccccc3oc2=O)c(Cl)c1	none
O=C(COC(=O)Cc1ccccc1F)Nc1ccc2c(c1)OCO2	FLuc modulator inconclusive
O=C(N/N=C/c1ccc(F)cc1)c1ccccc1	NPC1 prom act 2.8µM, Rab9 prom act 2µM, SMN2 splice enh 18µM, ELG1 genotox inconclusive, FLuc modulator 12µM
O=C(Nc1ccc(-c2ccccc2)cc1)c1ccco1	none
Cc1ccsc1C=C1C(=O)c2ccccc2C1=O	NPC1 prom act inconclusive, Rab9 prom act inconclusive, Luc counter inconclusive, FLuc modulator 1.35µM
O=C(COC(=O)c1c(F)cccc1F)Nc1ccc2c(c1)OCO2	FLuc modulator 6.75µM (no result: Luc counter, SMN2 splice enh)
CC(C)Sc1ncnc2c1oc1ccccc12	FLuc modulator 24µM
CC(C)CC(=O)c1c[nH]c(C(=O)N2CCN(Cc3ccccc3)CC2)c1	none
CC1CCC(NC(=O)COC(=O)c2ccco2)CC1 (centres undefined)	FLuc modulator 24µM (no result: Luc counter, SMN2 splice enh)
